# mHTT CaM bind = disrupts binding of mutant huntingtin to calmodulin; P42858; AlphaScreen His-mHTT/GST-CaM binding, luminescence; inhibition, % at 15 µM; 3.6% of 190,000 active;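 further: 0% = both proteins with DMSO and 100% = one protein alone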
# Pf apPOL block = Pf-apPOL DNA polymerase inhibition. Recombinant Pf-apPOL, molecular beacon fluorescence, 1.5 h. inhibition, % at 10 µM. 0.25% of 210,000 active
# Active calls of the source: *; x = no result given; ! = a repeat was not active. In the library only some 3.5% were active in any assay of this set; here they are far more common. No stated cut-off is given here; in the data, active means inhibition above about 50%; inactive means the rest.
SMILES,mHTT CaM bind,Pf apPOL block
Cc1ccccc1-n1nc2c(c1NC(=O)c1cccc([N+](=O)[O-])c1)CSC2,5.0,-0.5
CN1c2c(Cl)cccc2C(=O)NC12CCN(C(=O)c1ccccc1)CC2,4.1,-0.4
CCOc1nnc(-c2ccc(C)cc2)c2ccccc12,-11.0,3.4
C[C@H](c1ccccc1)N1C[C@@H](COCc2ccccc2)Oc2cc(N3CC[C@H](O)C3)ccc2S1(=O)=O,77.8*,-2.1
COc1cc(C(=O)Nc2cccc(NC(=O)c3ccccc3)c2)cc(OC)c1OC,52.3*,-1.0
C[n+]1ccccc1CC(=O)c1ccc(Br)cc1,x,-4.3
O=c1[nH][nH]c2nc3ccccc3n2c1=O,43.9,x
O=C(CSc1nc(-c2ccccc2)cn1-c1ccccc1F)Nc1ccccc1,54.0*,5.2
Cc1ccc(S(=O)(=O)N(CC(=O)NC2CC2)Cc2ccccc2F)cc1,2.2,-4.1
Cn1ccc2c(N(Cc3ccccc3)Cc3ccccc3)cc3c(c21)C1CCC3O1 (stereo not drawn),42.7,3.7
COc1cc(OC)c(OC)cc1CN1CCc2nc(Nc3ccc4c(c3)OCO4)ncc2C1,50.3*,-0.6
CCCc1ccc(Oc2cn[nH]c2-c2ccc(O)c(C)c2O)cc1,90.1*,-7.0
COc1ccccc1C(=O)Nc1ccccn1,-8.4,1.4
Nc1nonc1-n1nnc(C(=O)N2CCCCC2)c1-c1ccc([N+](=O)[O-])cc1,9.0,0.8
COc1ccc(C)cc1NC(=O)N1CC=C(c2cn(C(C)C)c3ncccc23)CC1,53.1*,-4.2
Cc1cc2ncn(S(=O)(=O)c3ccc(Br)cc3)c2cc1C,-4.0,-6.0
CCCNC(=O)c1sc2cc(F)ccc2c1Cl,-30.1,-3.6
CC(=O)Nc1cccc(N=Cc2cc(Cc3ccccc3)cc([N+](=O)[O-])c2O)c1,51.0*,-6.6
Cc1ccccc1C(=O)N1CCC2(C1)Nc1cccnc1NC2=NCc1ccccc1 (stereo not drawn),-5.5,-2.3
Cn1cc(-c2noc(-c3ccc(F)cc3)n2)ccc1=O,-6.5,0.5
CN(C)c1ccc(NC(=O)CCN2CCN(C3c4ccccc4-c4ccccc43)CC2)cc1,93.0*,-4.6
COc1cc(Br)c(S(=O)(=O)N2CCN(c3ccc(C)c(C)c3)CC2)cc1OC,53.4*,0.9
N#Cc1cccc(NC(=O)N2CCC(c3cc4n(n3)CCCNC4=O)CC2)c1,-9.2,-5.9
COCCCNC(=O)C1CCN(Cc2cc3ccccc3n2Cc2ccc(C)cc2)CC1,76.2*,-4.2
Cc1ccc(NC(=O)Cc2nc(-c3ccccn3)n[nH]2)cc1F,69.1*,-12.1
SMILES,mHTT CaM bind,Pf apPOL block
O=C(Nc1cccc(O)c1)c1nn2c(C(F)(F)F)cc(-c3ccco3)nc2c1Br,61.0*,6.7
CC1=CC(=NC(=NS(=O)(=O)c2ccc(C)cc2)c2ccccc2)C(C)=CC1=O,59.0*,-1.4
CC(C)(C)C(=O)NC(Nc1cccc2cccnc12)C(Cl)(Cl)Cl (stereo not drawn),1.0,-11.2
Cn1nc(-c2nnc(-c3ccccc3F)o2)c2c1CCN(C(=O)c1cccc(F)c1)C2,10.6,-3.0
CC(C)c1ccc(/C=C2/N=C(c3ccccc3F)OC2=O)cc1,9.0,-4.5
CCN1C(=O)/C(=c2/sc3nc4ccccc4n3c2=O)c2ccccc21,-3.0,5.5
Cc1ccc(C(=O)/C=C/c2ccc([N+](=O)[O-])cc2)s1,14.1,10.8
COc1ccc(OC)c(C2C3=C(CC(C)(C)CC3=O)NC3=C2C(=O)c2ccccc23)c1 (stereo not drawn),41.0,-4.7
CC(=O)N1CCN(c2ccc([N+](=O)[O-])c(NCCc3ccccc3)c2)CC1,47.2,-5.8
CN(CCCNC(=O)C1CCN(c2nnc3ccccn23)CC1)c1ccccc1,25.0,-2.7
Cn1ncc([N+](=O)[O-])c1C(=O)NNC(=S)NC1CCCC1,-1.9,x
CC(=O)N1CCN(c2nc3c(s2)CC(C(=O)Nc2cccc(C(C)(C)C)c2)CC3)CC1 (stereo not drawn),54.3*,1.7
CCCn1cc2c3c(cccc31)CN(C(=O)c1ccccc1)CC2,70.1*,-2.6
O=C(Cn1ccnc1)N1CCC(c2nncn2Cc2ccccc2)CC1,-3.3,-3.1
O=C(NCCCn1ccnc1)c1ccc(Cl)cc1,-3.5,2.1
Cc1cccc(CNc2nc3ccncc3n(C(C)C)c2=O)c1,7.3,-7.2
COc1ccc(NC(=O)c2cnn3c2NC(c2cccs2)CC3C(F)(F)F)cc1OC (stereo not drawn),29.0,0.5
N=c1ncn(Cc2ccccc2)c2nc(SCCOc3ccc(Cl)cc3)[nH]c12,6.0,3.6
CC1=NN(c2ccccc2)C(=O)/C1=C/c1ccc(Br)s1,46.0,2.1
CCCC1CCC(C2=N/C(=C\c3cc(OC)c(OC)cc3OC)C(=O)O2)CC1 (stereo not drawn),-19.0,-0.1
Cc1ccccc1C(=O)N1CCCC(c2ccnc(-c3ccc(F)cc3)n2)C1 (stereo not drawn),73.4*,0.3
Cc1c(C(=O)Nc2ccc([N+](=O)[O-])cc2)sc2nc(-c3ccccc3)cn12,3.0,-7.3
CN(c1cccc(F)c1)c1cc2c(c3c1ccn3C)C1CCC2O1 (stereo not drawn),93.4*,-5.2
COc1ccc(Br)cc1CNc1ccc2c(c1)OCO2,98.1*,-6.9
COc1ccc(CNC(=O)C2CC(=O)N(CCc3c[nH]c4ccc(F)cc34)C2)cc1 (stereo not drawn),17.8,-4.1
SMILES,mHTT CaM bind,Pf apPOL block
Cc1nc2c(C(=O)NC3CC3)cnn2c(C)c1Cc1ccccc1Cl,58.0*,-6.1
Cc1nn(Cc2ccc(Cl)c(Cl)c2)c(C)c1NC(=O)c1cc(-c2ccco2)on1,57.0*,2.4
COc1cc(/C=C2/SC(=N)NC2=O)ccc1OCc1ccc([N+](=O)[O-])cc1,20.0,-3.7
COCCC1CCN(C(=O)CN(C)C(=O)c2cccc3[nH]ccc23)CC1,-0.7,1.2
CC(=O)N(C)Cc1nn(-c2ccccc2)c2c1CN(Cc1ccccc1F)CC2,68.0*,-9.9
COc1cccc(CN2CCc3nc(Nc4ccc5c(c4)OCCO5)ncc3C2)c1OC,44.1,1.4
COc1ccc2c(=O)c3c(oc2c1)C(=O)N(CCN(C)C)C3c1ccc(OC)c(OC)c1 (stereo not drawn),19.6,-5.7
CCc1nc(C2CCCN2S(=O)(=O)Cc2ccccc2)n[nH]1 (stereo not drawn),1.3,0.3
CC(NC(=O)CN1CCCCC1)C12CC3CC(CC(C3)C1)C2 (stereo not drawn),1.6,0.6
CC(=O)Nc1ccc(C2C(C#N)=C(N)Oc3cc(N(C)C)ccc32)cc1 (stereo not drawn),15.0,-2.6
COc1ccc(N2CC(c3nnc(NC(=O)Cc4ccc(Cl)cc4)o3)CC2=O)cc1 (stereo not drawn),4.8,-1.3
CC1=C(C(=O)NC(C)c2ccccc2)C2(CCCCCC2)OC1=O (stereo not drawn),-6.1,-0.2
CC(C)C[C@@H]1COc2cccc(N3CCN(Cc4ccccc4F)CC3)c2S(=O)(=O)N1,43.5,-6.4
CC(=O)Nc1cc(C(=O)NC(C)C)c2ccc(C)nc2c1,-6.3,31.5
